Values without a mark were called inactive.
System: Vero E6 infected with SARS-CoV-2
Test: inhibition of SARS-CoV-2 cytopathic effect; higher = more antiviral protection, active = above 15
Conditions: 100 nM; 48 h

Row | Compound | inhibition of SARS-CoV-2 cytopathic effect
1 | C[C@@H]1Cc2c([nH]c3ccccc23)[C@@H](c2c(F)cc(/C=C/C(=O)O)cc2F)N1CC(C)(C)F | -2.47%
2 | NS(=O)(=O)c1cc2c(cc1Cl)N=CNS2(=O)=O [chlorothiazide] | -0.95%
3 | CC(C)[C@H]1c2ccc(F)cc2CC[C@@]1(CCN(C)CCCc1nc2ccccc2[nH]1)OC(=O)C1CC1 | 7.24%
4 | CCCCc1ccc2[nH]c(NC(=O)OC)nc2c1 [parbendazole] | -0.29%
5 | CC[C@@H](CO)NC(=O)[C@@H]1C=C2c3cccc4[nH]cc(c34)C[C@H]2N(C)C1 [methylergometrine] | -0.17%
6 | CC(C)N[C@H]1CCn2c(=O)[nH]c3cccc(c32)[C@@H]1O [zilpaterol] | -1.14%
7 | CCOC(=O)Nc1nc2ccccc2[nH]1 [lobendazole] | -4.73%
8 | CN(C)c1ccccc1CN1CCCN(Cc2ccccc2N(C)C)C1c1ccncc1 | 0.14%
9 | CN1C(=O)N(C)C2C1N(C)C(=O)N2C (stereo unspecified) [mebicar] | -3.06%
10 | CC(=O)Oc1ccccc1C(=O)O [aspirin] | -7.3%
11 | Cc1c(C(=O)NN2CCCCC2)nn(-c2ccc(Cl)cc2Cl)c1-c1ccc(Cl)cc1 [rimonabant] | -0.12%
12 | CS(=O)(=O)Nc1ccc([N+](=O)[O-])cc1Oc1ccccc1 [nimesulide] | 1.12%
13 | O=c1nc2ccccc2c2n1CC(CN1CCN(c3ccccc3)CC1)N2 (stereo unspecified) | 2.83%
14 | COc1cc(Cc2cnc(N)nc2N)cc(OC)c1OC [trimethoprim] | -0.75%
15 | CN1[C@@H]2C[C@@H](O)C[C@H]1[C@@H]1O[C@@H]12 [scopine] | -0.08%
16 | C=CCNc1ncnc2ccc(Br)cc12 | 4.33%

Row | Compound | inhibition of SARS-CoV-2 cytopathic effect
17 | COc1ccc2cc(C(C)C(=O)Oc3ccc(C(N)=S)cc3)ccc2c1 (stereo unspecified) | -0.37%
18 | CN[C@H](CC(C)C)C(=O)N[C@H]1C(=O)N[C@@H](CC(N)=O)C(=O)N[C@H]2C(=O)N[C@H]3C(=O)N[C@H](C(=O)N[C@H](C(=O)O)c4cc(O)cc(O)c4-c4cc3ccc4O)[C@H](O[C@H]3C[C@](C)(N)[C@@H](O)[C@H](C)O3)c3ccc(c(Cl)c3)Oc3cc2cc(c3O[C@@H]2O[C@H](CO)[C@@H](O)[C@H](O)[C@H]2O[C@H]2C[C@](C)(NCc3ccc(-c4ccc(Cl)cc4)cc3)[C@@H](O)[C@H](C)O2)Oc2ccc(cc2Cl)[C@H]1O [oritavancin] | -0.56%
19 | N=C(N)c1ccc(/N=N/Nc2ccc(C(=N)N)cc2)cc1 [diminazene-aceturate] | -3.27%
20 | C=CC[N+]1([C@H]2C[C@H]3[C@@H]4CC[C@H]5C[C@H](O)[C@@H](N6CCOCC6)C[C@]5(C)[C@H]4CC[C@]3(C)[C@H]2OC(C)=O)CCCC1 | 2.36%
21 | C[C@H]1[C@H](C)CC[C@]2(C(=O)O)CC[C@]3(C)C(=CC[C@@H]4[C@@]5(C)C[C@@H](O)[C@H](O)[C@@](C)(CO)[C@@H]5CC[C@]43C)[C@H]12 [asiatic-acid] | -0.32%
22 | Nn1cnc2cc3ccccc3cc2c1=O [centazolone] | 0.4%
23 | Cc1cc(C(=O)O)sc1C(N)C(=O)O (stereo unspecified) | -1.39%
24 | NC(=O)C(c1ccccc1)(c1ccc(F)cc1)c1ccc(F)cc1 [senicapoc] | -2.37%
25 | CCOc1c2c(c(OCC)c3ccccc13)C(=O)N(c1ccc(CC(=O)NS(=O)(=O)c3ccccc3)cc1)C2 | 0.73%
26 | COc1c(O)cc2c(c1O)[C@@H]1O[C@H](CO)[C@@H](O)[C@H](O)[C@H]1OC2=O [bergenin] | -0.14%
27 | O=C(O)c1cc(/N=N/c2ccc(O)c(C(=O)O)c2)ccc1O [olsalazine] | 0.75%
28 | O=C(Cc1ccc(-c2ccccc2)cc1)Nc1ccccn1 [difenpiramide] | -1.56%
29 | Nc1nc(N)c(N=O)c(OCC2CCCCC2)n1 | 1.88%
30 | CC(C)N(CC[C@H](c1ccccc1)c1cc(CO)ccc1O)C(C)C [5-hydroxymethyl-tolterodine] | -1.82%
31 | CCn1c(=O)c2c(nc(/C=C/c3ccc(OC)c(OC)c3)n2C)n(CC)c1=O [istradefylline] | -0.91%

Source: the supplement of paper PMC13380429
